Results taken from ChEMBL document CHEMBL2218924, “A broad activity screen in support of a chemogenomic map for kinase signalling research and drug discovery” (Biochem J, 2013).

Legend:
[1] = molecular target: Tyrosine-protein kinase Fer (Homo sapiens) (UniProt P16591); conditions: at 10 µM
[2] = molecular target: Tyrosine-protein kinase Fes/Fps (Homo sapiens) (UniProt P07332); conditions: at 1 µM
[3] = molecular target: Tyrosine-protein kinase Fes/Fps (Homo sapiens) (UniProt P07332); conditions: at 10 µM
[4] = molecular target: Tyrosine-protein kinase Fgr (Homo sapiens) (UniProt P09769); conditions: at 1 µM
[5] = molecular target: Tyrosine-protein kinase Fgr (Homo sapiens) (UniProt P09769); conditions: at 10 µM
[6] = molecular target: Vascular endothelial growth factor receptor 1 (Homo sapiens) (UniProt P17948); conditions: at 1 µM
[7] = molecular target: Vascular endothelial growth factor receptor 1 (Homo sapiens) (UniProt P17948); conditions: at 10 µM
[8] = molecular target: Receptor-type tyrosine-protein kinase FLT3 (Homo sapiens) (UniProt P36888); conditions: at 1 µM
[9] = molecular target: Receptor-type tyrosine-protein kinase FLT3 (Homo sapiens) (UniProt P36888); conditions: at 10 µM
[10] = molecular target: Vascular endothelial growth factor receptor 3 (Homo sapiens) (UniProt P35916); conditions: at 1 µM
Chain of Vascular endothelial growth factor receptor 3 (Homo sapiens) (P35916 whole entry): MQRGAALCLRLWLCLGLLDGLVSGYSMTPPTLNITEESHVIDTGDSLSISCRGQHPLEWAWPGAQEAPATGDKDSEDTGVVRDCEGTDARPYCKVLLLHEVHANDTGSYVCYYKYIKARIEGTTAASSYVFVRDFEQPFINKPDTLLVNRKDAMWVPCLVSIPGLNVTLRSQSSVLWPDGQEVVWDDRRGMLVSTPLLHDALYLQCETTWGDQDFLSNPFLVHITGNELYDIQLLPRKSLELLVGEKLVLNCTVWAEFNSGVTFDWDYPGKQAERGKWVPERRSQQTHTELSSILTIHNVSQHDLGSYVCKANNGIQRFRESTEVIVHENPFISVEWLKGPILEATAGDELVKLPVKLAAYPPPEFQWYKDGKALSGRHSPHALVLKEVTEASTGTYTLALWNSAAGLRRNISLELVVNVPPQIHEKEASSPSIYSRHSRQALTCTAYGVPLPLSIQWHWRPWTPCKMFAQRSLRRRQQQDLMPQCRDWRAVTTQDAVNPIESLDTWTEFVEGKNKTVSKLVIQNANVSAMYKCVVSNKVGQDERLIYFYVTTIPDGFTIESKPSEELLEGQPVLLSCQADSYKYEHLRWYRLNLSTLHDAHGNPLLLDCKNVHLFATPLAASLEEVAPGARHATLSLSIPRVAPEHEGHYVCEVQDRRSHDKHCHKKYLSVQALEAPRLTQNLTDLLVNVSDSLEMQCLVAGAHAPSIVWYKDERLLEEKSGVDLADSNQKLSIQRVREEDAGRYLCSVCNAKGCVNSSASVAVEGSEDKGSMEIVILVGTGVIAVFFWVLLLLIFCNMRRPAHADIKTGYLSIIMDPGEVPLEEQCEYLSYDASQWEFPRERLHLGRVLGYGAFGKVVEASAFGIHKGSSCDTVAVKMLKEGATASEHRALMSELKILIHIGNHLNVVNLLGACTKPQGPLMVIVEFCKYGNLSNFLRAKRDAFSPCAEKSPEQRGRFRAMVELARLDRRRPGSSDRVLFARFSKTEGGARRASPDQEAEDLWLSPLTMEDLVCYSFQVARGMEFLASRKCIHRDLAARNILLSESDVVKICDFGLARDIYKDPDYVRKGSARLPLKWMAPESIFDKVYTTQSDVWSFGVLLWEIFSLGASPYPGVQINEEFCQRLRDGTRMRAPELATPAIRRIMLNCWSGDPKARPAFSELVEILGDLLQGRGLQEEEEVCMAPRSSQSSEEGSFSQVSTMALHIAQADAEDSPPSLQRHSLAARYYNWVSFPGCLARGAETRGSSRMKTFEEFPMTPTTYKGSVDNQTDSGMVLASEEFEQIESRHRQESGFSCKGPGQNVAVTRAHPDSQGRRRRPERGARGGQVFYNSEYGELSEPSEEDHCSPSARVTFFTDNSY

Chain of Tyrosine-protein kinase Fes/Fps (Homo sapiens) (P07332 whole entry): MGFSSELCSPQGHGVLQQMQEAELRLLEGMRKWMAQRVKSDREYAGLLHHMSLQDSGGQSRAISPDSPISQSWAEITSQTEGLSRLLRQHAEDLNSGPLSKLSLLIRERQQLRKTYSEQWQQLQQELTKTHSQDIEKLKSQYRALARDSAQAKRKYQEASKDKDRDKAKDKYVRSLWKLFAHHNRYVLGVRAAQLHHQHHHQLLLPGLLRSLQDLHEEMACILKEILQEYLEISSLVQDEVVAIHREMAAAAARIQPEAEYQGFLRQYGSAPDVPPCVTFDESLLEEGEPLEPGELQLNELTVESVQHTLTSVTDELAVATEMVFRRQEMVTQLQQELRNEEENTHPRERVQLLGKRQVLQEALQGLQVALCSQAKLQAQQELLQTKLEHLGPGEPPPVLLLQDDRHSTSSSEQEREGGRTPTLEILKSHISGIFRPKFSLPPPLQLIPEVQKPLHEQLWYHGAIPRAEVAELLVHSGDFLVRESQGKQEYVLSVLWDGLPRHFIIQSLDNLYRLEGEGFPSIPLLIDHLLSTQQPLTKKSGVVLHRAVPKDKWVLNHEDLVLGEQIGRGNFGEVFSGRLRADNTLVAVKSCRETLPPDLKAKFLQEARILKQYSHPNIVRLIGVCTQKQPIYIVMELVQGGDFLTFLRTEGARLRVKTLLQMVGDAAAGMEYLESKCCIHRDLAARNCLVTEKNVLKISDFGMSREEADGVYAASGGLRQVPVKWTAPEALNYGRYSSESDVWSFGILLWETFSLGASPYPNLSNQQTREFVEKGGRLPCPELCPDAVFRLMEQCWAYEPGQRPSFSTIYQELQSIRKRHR
Chain of Vascular endothelial growth factor receptor 1 (Homo sapiens) (P17948 whole entry): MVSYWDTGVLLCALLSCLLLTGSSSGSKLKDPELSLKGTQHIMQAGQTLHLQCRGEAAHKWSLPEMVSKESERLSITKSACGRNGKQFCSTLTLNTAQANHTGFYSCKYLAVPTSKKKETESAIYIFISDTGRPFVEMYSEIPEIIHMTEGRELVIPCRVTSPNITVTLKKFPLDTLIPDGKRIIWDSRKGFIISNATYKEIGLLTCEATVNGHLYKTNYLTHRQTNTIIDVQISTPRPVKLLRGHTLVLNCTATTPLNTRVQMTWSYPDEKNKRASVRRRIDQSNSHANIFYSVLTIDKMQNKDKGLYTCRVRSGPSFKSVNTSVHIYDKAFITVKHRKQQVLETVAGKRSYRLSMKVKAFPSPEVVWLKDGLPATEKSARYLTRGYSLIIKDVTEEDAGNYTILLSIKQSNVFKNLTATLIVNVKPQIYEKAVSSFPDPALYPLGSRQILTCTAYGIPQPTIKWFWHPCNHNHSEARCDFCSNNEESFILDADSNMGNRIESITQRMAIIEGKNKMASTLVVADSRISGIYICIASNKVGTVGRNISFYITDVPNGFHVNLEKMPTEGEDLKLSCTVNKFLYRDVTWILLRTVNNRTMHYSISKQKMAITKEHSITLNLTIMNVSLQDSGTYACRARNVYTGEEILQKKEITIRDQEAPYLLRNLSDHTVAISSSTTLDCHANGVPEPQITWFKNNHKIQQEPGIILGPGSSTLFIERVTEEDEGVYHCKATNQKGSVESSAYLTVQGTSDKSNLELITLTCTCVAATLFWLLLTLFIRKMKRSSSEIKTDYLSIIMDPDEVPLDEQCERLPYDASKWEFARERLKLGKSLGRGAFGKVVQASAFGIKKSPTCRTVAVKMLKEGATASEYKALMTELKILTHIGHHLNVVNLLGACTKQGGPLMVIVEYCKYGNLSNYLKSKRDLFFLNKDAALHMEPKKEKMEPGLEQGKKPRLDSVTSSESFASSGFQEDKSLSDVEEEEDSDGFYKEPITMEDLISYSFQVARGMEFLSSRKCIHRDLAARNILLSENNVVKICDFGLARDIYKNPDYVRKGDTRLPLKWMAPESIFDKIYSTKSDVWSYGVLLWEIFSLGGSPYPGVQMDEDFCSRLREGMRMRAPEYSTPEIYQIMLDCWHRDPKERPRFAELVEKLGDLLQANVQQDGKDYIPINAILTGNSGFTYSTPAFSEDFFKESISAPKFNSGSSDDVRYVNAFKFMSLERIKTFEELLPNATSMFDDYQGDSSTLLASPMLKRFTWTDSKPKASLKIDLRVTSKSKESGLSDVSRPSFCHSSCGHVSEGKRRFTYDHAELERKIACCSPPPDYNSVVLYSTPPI
Chain of Tyrosine-protein kinase Fer (Homo sapiens) (P16591 whole entry, looked up): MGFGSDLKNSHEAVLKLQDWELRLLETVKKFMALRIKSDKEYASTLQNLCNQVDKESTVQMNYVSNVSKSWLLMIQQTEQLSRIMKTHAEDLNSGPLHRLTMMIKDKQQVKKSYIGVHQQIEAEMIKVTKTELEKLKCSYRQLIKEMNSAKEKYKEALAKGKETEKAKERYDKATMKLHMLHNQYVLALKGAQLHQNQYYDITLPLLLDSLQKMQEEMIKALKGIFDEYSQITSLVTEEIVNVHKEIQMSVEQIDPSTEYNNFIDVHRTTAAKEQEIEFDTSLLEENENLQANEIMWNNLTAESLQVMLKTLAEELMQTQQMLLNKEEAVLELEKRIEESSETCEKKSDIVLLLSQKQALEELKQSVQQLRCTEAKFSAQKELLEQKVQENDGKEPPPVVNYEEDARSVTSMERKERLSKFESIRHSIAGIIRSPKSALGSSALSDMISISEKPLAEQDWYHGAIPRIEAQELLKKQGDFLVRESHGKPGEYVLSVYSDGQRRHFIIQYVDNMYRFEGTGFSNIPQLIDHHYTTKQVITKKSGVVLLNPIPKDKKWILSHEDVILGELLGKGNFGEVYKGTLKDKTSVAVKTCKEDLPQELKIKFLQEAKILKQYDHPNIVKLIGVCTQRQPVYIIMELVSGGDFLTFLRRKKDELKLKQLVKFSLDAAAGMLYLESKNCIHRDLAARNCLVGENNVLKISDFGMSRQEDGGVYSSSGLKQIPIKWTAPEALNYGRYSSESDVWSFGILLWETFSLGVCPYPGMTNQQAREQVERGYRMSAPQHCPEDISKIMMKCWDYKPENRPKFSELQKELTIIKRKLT
Chain of Tyrosine-protein kinase Fgr (Homo sapiens) (P09769 2-529 limits assumed): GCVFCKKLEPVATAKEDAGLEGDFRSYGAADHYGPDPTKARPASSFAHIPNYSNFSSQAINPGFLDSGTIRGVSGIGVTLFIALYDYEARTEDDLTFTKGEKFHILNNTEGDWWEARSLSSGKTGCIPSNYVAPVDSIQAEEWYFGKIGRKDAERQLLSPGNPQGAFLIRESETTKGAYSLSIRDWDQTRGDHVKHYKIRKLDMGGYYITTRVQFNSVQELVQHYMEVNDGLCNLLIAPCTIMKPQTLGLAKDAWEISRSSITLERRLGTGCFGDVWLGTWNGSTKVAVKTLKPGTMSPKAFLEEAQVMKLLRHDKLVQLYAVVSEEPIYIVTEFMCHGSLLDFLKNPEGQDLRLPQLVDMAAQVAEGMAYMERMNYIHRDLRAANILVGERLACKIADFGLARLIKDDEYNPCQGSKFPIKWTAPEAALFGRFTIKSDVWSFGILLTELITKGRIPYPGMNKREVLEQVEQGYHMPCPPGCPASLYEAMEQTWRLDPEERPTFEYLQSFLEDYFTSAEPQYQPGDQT

SMILES | residual activity [1] | residual activity [2] | residual activity [3] | residual activity [4] | residual activity [5] | residual activity [6] | residual activity [7] | residual activity [8] | residual activity [9] | residual activity [10]
O=C1NC(=O)c2c1c1c3ccccc3[nH]c1c1[nH]c3cc(Br)ccc3c21 | 86% | 100% | 96% | 100% | 91% | 30% | 17% | 41% | 27% | 4%
Ic1cccc(CSc2nnc(-c3ccncc3)o2)c1 | 100% | 88% | 92% | 80% | 81% | 26% | 19% | 30% | 19% | 22%
CCN(CC)CCCCN1c2ccccc2Oc2ccc(Cl)cc21 | 102% | 129% | 88% | 111% | 95% | 115% | 112% | 98% | 74% | 96%
O=C1Nc2ccccc2/C1=C1/Nc2ccccc2/C1=N\OCCC(O)CO (stereo not given) | 35% | 71% | 48% | 3% | 3% | 1% | 0% | 0% | 0% | -1%
O=c1c2ccccc2[nH]c(=S)n1CCN1CCC(=C(c2ccc(F)cc2)c2ccc(F)cc2)CC1 | 89% | 117% | 93% | 110% | 91% | 97% | 98% | 81% | 57% | 89%
O=C(Nc1cccc(Nc2cc(Nc3cccc(C(F)(F)F)c3)ncn2)c1)C1CC1 | 92% | 113% | 86% | 90% | 81% | 99% | 61% | 108% | 128% | 97%
Nc1nc(Nc2ccc(S(N)(=O)=O)cc2)nn1C(=S)Nc1c(F)cccc1F | 1% | 2% | 1% | 9% | 1% | 0% | -1% | 2% | 1% | 0%
COc1cc2ncnc(N3CCN(C(=O)Nc4ccc(Oc5ccccc5)cc4)CC3)c2cc1OC | 88% | 98% | 86% | 96% | 97% | 56% | 21% | 37% | 18% | 31%
NC(=O)c1ccc2[nH]c(-c3ccc(Oc4ccc(Cl)cc4)cc3)nc2c1 | 89% | 97% | 87% | 99% | 90% | 82% | 39% | 65% | 27% | 69%
Cc1ccc(NC2=CC(=O)c3sc(C)nc3C2=O)cc1 | 96% | 97% | 104% | 90% | 109% | 96% | 91% | 85% | 81% | 95%
Cn1nc2c3c(cccc31)C(=O)c1ccccc1-2 | 76% | 98% | 94% | 98% | 89% | 75% | 52% | 50% | 20% | 57%
COc1ccc(S(=O)(=O)N(CCO)c2ccccc2CN(C)C/C=C/c2ccc(Cl)cc2)cc1 | 91% | 96% | 89% | 95% | 80% | 100% | 92% | 104% | 62% | 90%
Oc1c2ccccc2c2c3c(cccc13)N=N2 | 51% | 34% | 6% | 75% | 38% | 26% | 2% | 6% | 1% | 2%
O=Nc1c(-c2c(O)[nH]c3ccccc23)[nH]c2ccccc12 | 53% | 72% | 30% | 8% | 1% | 1% | 0% | 1% | 0% | -1%
CC#CC(=O)Nc1cc2c(Nc3ccc(F)c(Cl)c3)ncnc2cn1 | 94% | 118% | 81% | 105% | 95% | 94% | 101% | 96% | 85% | 98%
Oc1ccc(-c2nc(-c3ccc(F)cc3)c(-c3ccncc3)[nH]2)cc1 | 93% | 107% | 99% | 93% | 40% | 83% | 26% | 87% | 85% | 90%
Cn1cnc2cc3c(Nc4cccc(Br)c4)ncnc3cc21 | 93% | 132% | 83% | 63% | 35% | 43% | 18% | 113% | 58% | 40%
